Source: PubChem BioAssay (Tox21)
Records with an inconclusive call do not appear. A call without a number means that no potency is given here. The source made the active and inactive calls. Calls follow the shape of the dose curve; as a rule, active = well fitted inhibition curve with a large enough effect in the repeat runs; inconclusive = weak or mixed curves; inactive = no such curve, though single readings can be large or run the other way.

These compounds were tested against Cytochrome P450 1A2 (Homo sapiens) (UniProt P05177) (assay: Cytochrome P450 Family 1 Subfamily A Member 2 (CYP1A2) small molecule antagonists: luciferase reporter qHTS assay (AID 1671199; also: nearly all actives have a fitted effect of over 50% in size)). Details: P450-Glo CYP1A2 enzyme, luciferin luminescence, 1 h; series mostly up to 115 µM.
Description: National Center for Advancing Translational Sciences [NCATS]
U.S. Environmental Protection Agency [EPA]
National Institutes of Environmental Health Sciences [NIEHS]
National Toxicology Program [NTP]
U.S. Food and Drug Administration [FDA]
Cytochrome P450 (CYP) enzymes are membrane-bound hemeproteins that play a key role in metabolism of drugs and xenobiotics. Evaluation of the effect of chemicals on CYP isozymes is useful to minimize the adverse drug reactions and toxicities in drug development process. Tox21 chemicals were tested for their effect on CYP enzyme activities by using P450-Glo (TM) screening systems (Promega Corporation, Madison, WI). These systems provide a luminescent method containing proluciferin substrates and are converted to luciferin products by CYP isozymes. The luciferin products formed are detected with a luciferin detection reagent, and the amount of light produced is proportional to CYP activity. P450-Glo (TM) CYP1A2 screening system (Catalog. No. V9770) was used to detect the compounds that interfere in CYP1A2 activity. The positive control compound used for CYP1A2 assay is furafylline (Sigma-Aldrich, St. Louis, MO).
Tox21 Assay Protocol Summary:
Two ul of enzyme-substrate mix was dispensed into medium binding white/solid 1536-well plates (Greiner Bio-One North America Inc., Monroe, NC) using a BioRaptr Flying Reagent Dispenser (FRD, Beckman Coulter, Brea, CA). Compounds dissolved in DMSO and positive control (furafyllline) were transferred to the assay plates at 23 nl using a Pintool station (Wako, San Diego, CA). The assay plates were incubated at room temperature for 10 min. Then 2 ul of NADPH regeneration solution was added to each well of the assay plates using an FRD and incubated at room temperature for 1 h. The reaction was stopped by adding 4 ul of detection reagent using an FRD and after 20 min incubation at room temperature the luminescence signal was measured using a ViewLux plate reader (Perkin Elmer, Shelton, CT). Data were expressed as relative luminescence units.
Potency is read from the fitted curve at half-maximal effect.

Cytochrome P450 1A2 (Homo sapiens), sequence (P05177 whole entry, looked up): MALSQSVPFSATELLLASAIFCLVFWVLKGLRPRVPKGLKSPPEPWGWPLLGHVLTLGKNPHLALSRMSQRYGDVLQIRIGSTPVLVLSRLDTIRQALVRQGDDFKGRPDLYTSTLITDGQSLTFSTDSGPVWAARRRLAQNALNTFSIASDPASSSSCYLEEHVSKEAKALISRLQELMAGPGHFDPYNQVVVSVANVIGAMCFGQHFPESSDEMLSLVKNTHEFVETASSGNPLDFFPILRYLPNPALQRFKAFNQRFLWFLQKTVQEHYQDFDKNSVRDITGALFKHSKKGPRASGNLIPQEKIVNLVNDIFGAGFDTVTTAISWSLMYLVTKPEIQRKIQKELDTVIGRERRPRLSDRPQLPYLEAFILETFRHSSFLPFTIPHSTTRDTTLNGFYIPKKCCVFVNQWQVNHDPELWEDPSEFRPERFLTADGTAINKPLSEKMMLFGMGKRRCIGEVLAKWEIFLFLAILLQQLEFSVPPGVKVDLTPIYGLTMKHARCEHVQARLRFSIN

Compound	Potency
O=C(Cl)c1ccc(F)c(Cl)c1	inactive
c1ccc(CN(Cc2ccccc2)Cc2ccccc2)cc1	20 µM (active)
CCCOC(C)=O	inactive
CC/C=C\CCO	inactive
CC(=O)Nc1ccn(C2COC(COC(=O)c3ccccc3)O2)c(=O)n1 (stereo not given)	24.5 µM (active)
CC(C)=CCC/C(C)=C/C=N/O	39.9 µM (active)
OCCCO	inactive
COC(=O)Cc1cccc2ccccc12	20 µM (active)
CC(C)Oc1ccccc1O	inactive
O=C1c2ccccc2C(=O)C1c1ccc2ccccc2n1	2.22 µM (active)
CCC(=O)O[C@]1(C(=O)COC)[C@@H](C)C[C@H]2[C@@H]3CCC4=CC(=O)C=C[C@]4(C)C3(F)[C@@H](O)C[C@@]21C (stereo not given in full)	inactive
O=C(O)CCc1nc2ccccc2[nH]1	inactive
CCc1ccc(C(=O)C(C)CN2CCCCC2)cc1 (stereo not given)	inactive
CO[C@@H]1COCC[C@@H]1N[C@@H]1CC[C@@](C(=O)N2CCc3ncc(C(F)(F)F)cc3C2)(C(C)C)C1	inactive
CCOc1cc(OCC)c(C(C)=O)cc1OCC	1.11 µM (active)
C[C@H]1C[C@H]2[C@@H]3CCC4=CC(=O)C=C[C@]4(C)[C@@]3(F)[C@@H](O)C[C@]2(C)[C@@]1(O)C(=O)COP(=O)(O)O	inactive
CC1(COc2ccc(CC3SC(=O)NC3=O)cc2)CCCCC1 (stereo not given)	inactive
CS(C)=O	inactive
Cc1c(Cl)cccc1[N+](=O)[O-]	inactive
CCC(=O)O[C@@H]1C[C@H]2CC[C@]1(C)C2(C)C	inactive

Compound	Potency
CC1(C)CC(O)CC(C)(C)N1[O]	inactive
COc1ccc(/C=C/S(=O)(=O)NC(=O)c2ccc(C)cc2Cl)cc1	inactive
CC(CN=Cc1ccccc1O)N=Cc1ccccc1O (stereo not given)	20 µM (active)
COc1cc(CNC(=O)CCCC/C=C/C(C)C)ccc1O	30.9 µM (active)
O=C(OCCCCCOC(=O)c1ccccc1)c1ccccc1	7.96 µM (active)
COc1ccc(C(=O)Nc2ccccc2)cc1[N+](=O)[O-]	5.68 µM (active)
COc1ccc(/C=C/c2cc(OC)cc(=O)o2)cc1	9.15 µM (active)
CO[C@@H]1[C@@H](O[C@@H]2O[C@H](C)[C@@H](O[C@H]3C[C@@](C)(O)[C@@H](O)[C@H](C)O3)[C@H](N(C)C)[C@H]2O)[C@@H](CC=O)C[C@@H](C)[C@@H](O[C@@H]2CC[C@H](N(C)C)[C@@H](C)O2)/C=C/C=C/C[C@@H](C)OC(=O)C[C@H]1OC(C)=O	inactive
Clc1nc2ccccc2nc1Cl	5.09 µM (active)
O=C(OCCN1CCOCC1)c1cccnc1Nc1cccc(C(F)(F)F)c1	9.77 µM (active)
CCc1c(C)[nH]c2c1C(=O)C(CN1CCOCC1)CC2 (stereo not given)	inactive
CCCCCCCCCCCC(=O)OCC	inactive
O=C1CCCN1CCO	39.9 µM (active)
CC(=O)c1cccnc1	inactive
Nc1nc(Cl)nc2c1ncn2[C@H]1C[C@H](O)[C@@H](CO)O1	28.1 µM (active)
CC(=O)S[C@H](C(=O)N[C@H]1Cc2ccccc2[C@H]2CCC[C@@H](C(=O)O)N2C1=O)C(C)C	inactive
O=C(O)c1ccc2cc(O)ccc2c1	inactive
C/C(=C(\CCO)SS/C(CCO)=C(\C)N(C=O)Cc1cnc(C)nc1N)N(C=O)Cc1cnc(C)nc1N	inactive
O=c1[nH]nc(-c2ccc([N+](=O)[O-])o2)o1	31.7 µM (active)
CC(=O)c1ccc(Cl)c(Cl)c1Cl	11.2 µM (active)
